Laboratory results reported in PubChem BioAssay AID2315 (National Center for Advancing Translational Sciences (NCATS), 2010).
Among all 290,000 compounds or so, about 27,000 (9.3%) were called active. Rule as the data show it: active = inhibition mostly above about 28% (no sharp cut-off); inactive = mostly below about 43%. This excerpt belongs to a sample that is enriched for actives.

Assay: A qHTS for Small Molecule Inhibitors of Shiga Toxin; also: 0% is about no effect
Details: Vero cells, Shiga toxin protein synthesis inhibition reporter; at 38.7 µM, stronger effect = higher value
With `O=C(O)CCCCc1nc2ccccc2s1` the inhibition was -9.29% (inactive). In the case of `Cc1cccc(N2CCN(Cc3nc(C4CC4)no3)CC2)n1`, the inhibition is reported as 18.6% (inactive). For `O=C1NC(=O)C(c2ccc(Cl)cc2)N1` (stereo unspecified), the inhibition was -0.685% (inactive). In the case of `CCOC(=O)c1cccc(NC(=O)C2CCN(c3ncnc4c3nc3n4CCCCC3)CC2)c1`, the inhibition is reported as 10.8% (inactive). For `O=C1/C(=C/c2ccc(F)cc2)SC(=S)N1CCCC(=O)N1CCCCC1CCO` (stereo unspecified), the inhibition was -4.46% (inactive). For `O=C(CSc1nnnn1C1CCCC1)N1CCCCC1`, the inhibition was 110% (active). In the case of `O=C(CS(=O)(=O)c1ccccc1)Nc1ccc(S(=O)(=O)Nc2ccccn2)cc1`, the inhibition is reported as -7.44% (inactive). In the case of `O=C(COC(=O)CCC(=O)c1cccs1)NCc1ccco1`, the inhibition is reported as -12.8% (inactive). In the case of `COc1ccc(-c2n[nH]c(C)c2-c2ccccc2OC)c(O)c1`, the inhibition is reported as 13.4% (inactive). With `CCN(CC)c1ccc2oc(=O)c(C)nc2c1` the inhibition was 22% (active). For `Cc1cccc(NC(=O)CCn2c(=O)oc3ccccc32)c1`, the inhibition was 63.6% (inactive). For `COc1ccc2c(C(=O)c3ccc(C)cc3)n(CCC(N)=O)[n+]([O-])c2c1`, the inhibition was 7.71% (inactive). In the case of `COc1ccc(-c2csc3ncnc(N4CCN(S(=O)(=O)c5ccccc5C#N)CC4)c23)cc1`, the inhibition is reported as -3.69% (inactive). With `COc1ccc(CN2CCC(n3nccc3NC(=O)CCCc3ccccc3)CC2)cc1C` the inhibition was -2.11% (inactive). For `O=C(Nc1ccc(S(=O)(=O)Nc2ncccn2)cc1)C12CC3CC(CC(C3)C1)C2`, the inhibition was 17.2% (inactive). In the case of `CCc1nnc(NC(=O)CCCSc2nc3ccccc3[nH]2)s1`, the inhibition is reported as 13.8% (inactive). With `CC1=C(C(=O)OCC2CCCCC2)C(c2ccc(F)cc2)NC(=O)N1` (stereo unspecified) the inhibition was -7.87% (inactive). With `C/C(=N\Nc1ncc(Cl)cc1Cl)c1ccc(S(=O)(=O)NCc2ccco2)cc1` the inhibition was 144% (active). For `Cc1ccc(NC(=O)NCC(c2cccnc2)N2CCOCC2)cc1` (stereo unspecified), the inhibition was -5.81% (inactive). For `COc1ccc([N+](=O)[O-])cc1NCC(=O)c1ccc(C)cc1`, the inhibition was 17.1% (inactive). In the case of `CCOc1ccccc1OCCCNCc1ccccc1`, the inhibition is reported as 8.72% (inactive). In the case of `O=C(CNc1cccc(S(=O)(=O)N2CCCCC2)c1)Nc1ccccc1F`, the inhibition is reported as -9.02% (inactive). For `COc1ccc(-c2csc(NC(=O)COC(=O)c3ccc(Br)o3)n2)cc1`, the inhibition was 92.3% (active). For `Cc1ccc(S(=O)(=O)NNC(=O)/C=C/c2cccc(F)c2)cc1`, the inhibition was -5.71% (inactive). With `Cc1ccc(C(=O)CNc2ccc(F)cc2)cc1` the inhibition was 45.5% (active). With `CC(C)CC(=O)N1CCN(Cc2cccc(Cl)c2)CC1` the inhibition was -12.6% (inactive). For `Cc1ccc(CNC(=O)[C@@H](NC(=O)Cc2ccccc2)C(C)C)cc1`, the inhibition was -12.1% (inactive). In the case of `O=C(NCC1CCCO1)/C(=C/c1ccc(Cl)cc1)NC(=O)c1ccccc1` (stereo unspecified), the inhibition is reported as -1.77% (inactive). With `COc1ccc(Nc2nc(-c3cccnc3)nc3ccccc23)cn1` the inhibition was -3.47% (inactive). In the case of `O=C(Cc1c(F)cccc1Cl)Nc1ccc(-n2cnnn2)cc1`, the inhibition is reported as 12.8% (inactive). With `COc1ccccc1NC(=O)CCC(=O)N1CC(C)Oc2ccc(C)cc21` (stereo unspecified) the inhibition was -1.25% (inactive). For `Cc1cccc(-c2nc(Nc3ccc(O)cc3)c3ccccc3n2)c1`, the inhibition was -1.6% (inactive). In the case of `O=c1c(-c2ccc(Cl)cc2)[n+]([O-])c2ccccc2n1OCc1nc2ccccc2[nH]1`, the inhibition is reported as 59.6% (active). With `COC(=O)c1cccc(N(C(=O)c2ccco2)C(C(=O)NC2CCCC2)c2ccco2)c1` (stereo unspecified) the inhibition was -1.98% (inactive). With `O=C(NCC(=O)N1CCN(c2ccccc2O)CC1)c1ccc2ccccc2c1` the inhibition was 22.1% (inactive). For `CCOc1ccc(/C(O)=C2\C(=O)C(=O)N(c3ccc(OC)cc3)C2c2ccccc2[N+](=O)[O-])cc1` (stereo unspecified), the inhibition was 26.8% (active). For `CCCNC(=O)CCc1c(C)nc2c(c(C)nn2-c2ccccc2)c1C`, the inhibition was -16.2% (inactive). With `COC(=O)c1ccc(C(NC(=O)OCc2ccccc2)/C(C)=C/[C@@H](C)C(=O)NCc2ccc(OC)c(OC)c2)cc1` (stereo partly specified) the inhibition was -13.4% (inactive). In the case of `CN1CCCC(OC(=O)COc2ccc(Br)cc2)C1` (stereo unspecified), the inhibition is reported as -12% (inactive). With `Cc1cc(C)c(NC(=O)CN2CCCCCC2)c(C)c1` the inhibition was 83.4% (active). With `COc1ccc(S(=O)(=O)n2nc(C)c(S(=O)(=O)N3CCOCC3)c2C)cc1` the inhibition was 13.2% (inactive). With `CCn1cc(C(=O)OCC(=O)Nc2cccc(C)c2)c(=O)c2ccc(C)nc21` the inhibition was 12.3% (inactive). With `CCCc1c(C(=O)N/N=C(\C)CCc2ccc(OC)cc2)nnn1-c1nonc1N` the inhibition was -11% (inactive). With `COc1ccc(C2(O)C(=O)Nc3ccccc32)cc1` (stereo unspecified) the inhibition was -10.8% (inactive). In the case of `OCCNc1nc(Nc2ccc(Cl)c(Cl)c2)nc2ccccc12`, the inhibition is reported as 29.5% (inactive). For `Cc1ccnc(NC(=O)CCCOc2ccccc2)c1`, the inhibition was 31.5% (inactive). In the case of `CCC(O)C1CCN(Cc2cn(-c3ccc(OC)cc3)nc2-c2cccc(F)c2)CC1` (stereo unspecified), the inhibition is reported as 50.9% (inactive). With `CCSc1nnc(NC(=O)c2ccc(C)cc2)s1` the inhibition was 71.3% (active). For `C=CCn1c(SCC(=O)NC)nnc1C12CC3CC(CC(C3)C1)C2`, the inhibition was 13.7% (inactive). For `Cc1cc(NC(=O)CCN2CCN(Cc3ccccc3)CC2)ccc1Br`, the inhibition was 3.31% (inactive). For `COc1cc(C)cc(CN2CCC(Cc3ccccc3)CC2)c1O`, the inhibition was -4.61% (inactive). For `CC1(c2ccc3ccccc3c2)NC(=O)N(CC(N)=O)C1=O` (stereo unspecified), the inhibition was 17.6% (inactive). With `Cc1cc(=O)oc2cc(OC(C)C(=O)NCCc3ccc(S(N)(=O)=O)cc3)ccc12` (stereo unspecified) the inhibition was -15.1% (inactive). In the case of `CC1=NN(C(N)=S)C(=O)C1N=Nc1cc(Cl)ccc1Cl` (stereo unspecified), the inhibition is reported as -1.92% (inactive). With `O=C(c1ccc(F)cc1)n1c(=S)nc2ccccn21` the inhibition was 82.6% (active). With `NC(=O)Cc1ccc2c(c1)[nH]c1ccccc12` the inhibition was 11.9% (inactive). In the case of `CCOc1ccc(S(=O)(=O)N2CCC(c3ccccc3)CC2)cc1C(=O)O`, the inhibition is reported as -1.98% (inactive). In the case of `CCN(CC)C(=O)CSc1nc2ccccc2o1`, the inhibition is reported as 67.4% (active). With `COc1ccc(CNc2nccs2)cc1` the inhibition was -0.77% (inactive). For `COc1ccc(OC)c(NC(=O)C2CCCN2S(=O)(=O)c2cccc3nsnc23)c1` (stereo unspecified), the inhibition was -4.24% (inactive). For `CCOc1ccc(CCNC(=O)Nc2ccccc2)cc1OCC`, the inhibition was 7.13% (inactive). For `CCOc1cccc(NC(=O)C2CCCN(S(=O)(=O)c3ccc(OC)cc3)C2)c1` (stereo unspecified), the inhibition was -14.4% (inactive). For `Cc1ccc(NC(=O)CCC(=O)N/N=C/c2ccco2)c(C)c1`, the inhibition was 9.07% (inactive). In the case of `CCOC(=O)/C(C#N)=C/c1cn(CCC(=O)O)nc1-c1ccc(Br)cc1`, the inhibition is reported as 2.95% (inactive). For `CC(C)CNC(=O)C(=O)Nc1ccc(N(C)C)cc1`, the inhibition was 55.1% (active). For `CC1COc2ccccc2N1C(=O)c1ccc(F)cc1` (stereo unspecified), the inhibition was -4.1% (inactive). With `C=CCN1CN(S(=O)(=O)c2ccc(OC)cc2)c2nc3ccccc3nc21` the inhibition was 8.86% (inactive). In the case of `Cc1ccc2c(c1)N(C(=O)CCC(=O)N1CCc3ccccc3C1)CCO2`, the inhibition is reported as 2.26% (inactive). With `COc1ccc(N2CCN(C3CCCCC3NS(=O)(=O)c3ccccc3)CC2)cc1` (stereo unspecified) the inhibition was -5.29% (inactive). With `CCNC(=O)N1CCCC(C(=O)c2ccc(-c3ccccc3)cc2)C1` (stereo unspecified) the inhibition was 36.1% (active). In the case of `CSc1ccc(S(=O)(=O)N2CCC(C(=O)NCCc3ccccc3)CC2)cc1`, the inhibition is reported as 56.2% (inactive). For `CC(=O)N1c2ccc(S(=O)(=O)NCCC(=O)N(C)C3CCCCC3)cc2CC1C` (stereo unspecified), the inhibition was 2.29% (inactive). In the case of `O=S(=O)(NC1CCCC1)c1ccc(-n2cnnn2)cc1`, the inhibition is reported as -3.47% (inactive). In the case of `CC(C)(C)c1ccc(/C=C/C(=O)NCCCn2ccnc2)cc1`, the inhibition is reported as -13.7% (inactive). With `O=C(CSc1nnnn1-c1ccc2c(c1)CCC2)Nc1ccc2c(c1)OCCO2` the inhibition was 33.4% (inactive). For `Cc1ccc(OCC(=O)Nc2nnc(-c3ccco3)s2)cc1`, the inhibition was 4.17% (inactive). For `CCOC(=O)c1cc(=O)c2ccc(OCc3ccccc3)cc2o1`, the inhibition was -1.81% (inactive). For `Cc1ccc2[nH]cc(CCCN3C(=O)c4ccccc4C3=O)c2c1`, the inhibition was 1.09% (inactive). With `O=C(NCCCN1CCOCC1)c1cc(-c2ccc(Cl)cc2)on1` the inhibition was 23.1% (inactive). For `COc1cccc(NC(=O)CN(C)C(=O)c2ccccc2CCc2ccccc2)c1`, the inhibition was 16.1% (inactive). For `COc1cc(NC(=O)Nc2ccc(C)cc2)cc([N+](=O)[O-])c1`, the inhibition was -2.21% (active). In the case of `COC(=O)c1ccccc1NC(=O)CSc1n[nH]c(-c2ccncc2)n1`, the inhibition is reported as 4.61% (inactive). For `Cc1ccc(S(=O)(=O)c2nc(-c3cccs3)oc2NCc2cccnc2)cc1`, the inhibition was -2.32% (inactive). For `COc1ccc(CCNC(=O)c2ccccc2-c2ccccc2C(=O)O)cc1OC`, the inhibition was -1.45% (inactive). With `OC(COc1ccc(Br)cc1)CN1CCCC1` (stereo unspecified) the inhibition was -1.94% (inactive). In the case of `Cc1ccc(C(=O)N/C(=C\c2ccc(F)cc2)C(=O)NCCN2CCOCC2)cc1`, the inhibition is reported as -6.91% (inactive). For `N#C/C=C/N1CCN(Cc2ccc3c(c2)OCO3)CC1`, the inhibition was -6.62% (inactive). In the case of `Cc1ccn(-c2cccc(-n3ccc(C)n3)n2)n1`, the inhibition is reported as 132% (active). For `C/C(=N/NC(=O)c1ccc(NC(=O)c2ccc(F)cc2)cc1)c1ccccc1`, the inhibition was 30% (inactive). In the case of `COc1cccc(-c2cccc(NC(=O)C3CCN(C4CCC4)CC3)c2)c1`, the inhibition is reported as -10.9% (inactive). In the case of `COc1cccc(NC(=O)C(=O)c2cn(CC(=O)N3CCOCC3)c3ccccc23)c1`, the inhibition is reported as 92.3% (active). With `OC(CNCCc1ccc(Cl)cc1Cl)COc1ccccc1` (stereo unspecified) the inhibition was 2.65% (inactive). For `Cc1ccc(NS(=O)(=O)c2ccc3c(c2)oc(=O)n3C)c(C)c1`, the inhibition was 0.571% (inactive). For `Nc1ccc(N=Nc2ccccc2Cl)c(N)n1`, the inhibition was 105% (active). For `CCOc1ccc(C(=O)CCN2CCOCC2)cc1`, the inhibition was -2.09% (inactive). In the case of `CN(CCNC(=O)c1cc2c(-c3ccccc3F)nn(C)c2s1)C1CCCCC1`, the inhibition is reported as -4.2% (inactive).
